For assay [1], the target named is Retinoic acid receptor RXR-alpha (Homo sapiens) (UniProt P19793). Briefly: qHTS assay to identify small molecule agonists of the RXR signaling pathway (AID 1159527; calls by dose curve; further: on the % scale 0 is the no-effect control and ±100 the full control effect; nearly all actives have a fitted effect of over 35% in size). The essentials: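 qHTS of the Tox21 10K library in GeneBLAzer RXR-alpha HEK 293T cells carrying a beta-lactamase reporter […]; 16 hr treatment, 9-cis retinoic acid as agonist control, FRET read-out.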
Chain of Retinoic acid receptor RXR-alpha (Homo sapiens) (P19793 whole entry, looked up): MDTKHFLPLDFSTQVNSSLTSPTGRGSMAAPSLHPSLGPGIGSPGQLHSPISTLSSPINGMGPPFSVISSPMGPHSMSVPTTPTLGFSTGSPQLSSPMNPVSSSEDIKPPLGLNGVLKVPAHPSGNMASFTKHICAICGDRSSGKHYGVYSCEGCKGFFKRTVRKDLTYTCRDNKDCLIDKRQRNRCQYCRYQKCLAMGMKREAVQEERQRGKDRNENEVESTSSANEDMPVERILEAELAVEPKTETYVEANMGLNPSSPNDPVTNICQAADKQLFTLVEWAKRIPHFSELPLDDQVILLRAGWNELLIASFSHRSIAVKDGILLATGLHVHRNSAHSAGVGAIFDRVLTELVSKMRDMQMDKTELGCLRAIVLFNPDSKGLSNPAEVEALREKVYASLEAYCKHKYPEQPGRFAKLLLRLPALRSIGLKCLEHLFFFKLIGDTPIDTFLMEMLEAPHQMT
In general terms: In qHTS, concentration-response curves come from the screen itself.

In assay [2] the target is Nuclear receptor subfamily 1 group I member 3 (Homo sapiens) (UniProt Q14994). Briefly: qHTS assay to identify small molecule antagonists of the constitutive androstane receptor (CAR) signaling pathway (AID 1224838).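 Further: HepG2 cells stably expressing hCAR with CYP2B6 luciferase reporter stimulated by CITCO; on the % scale 0 is the no-effect control and ±100 the full control effect; nearly all actives have a fitted effect of over 40% in size.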 An outline of the steps:
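Antagonist mode used CITCO at a final 50 nM to activate CAR in human hepatoma HepG2 cells carrying stable hCAR and a 2.2 kb CYP2B6 promoter-luciferase construct. Compounds were tested at 15 concentrations over 24 h, with luminescence as the end point.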

Assay [3] is described as follows: A CellTox Green Cytotoxicity Assay to monitor cytotoxicity in HEK293 cells - 0 hour (AID 1224869). Further: nearly all actives have a fitted effect of over 50% in size. Further: potency means the concentration at half of the fitted maximal effect. On Cytotoxicity: on the % scale 0 is the no-effect control and ±100 the full control effect. The essentials: (§1)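 Cells (HEK293, 600/well) and dye reagent are dispensed together. After 5 h at 37 C, 23 nL compound is pinned in. Plates stay at 37 C for 40 h with fluorescence read at 0h, 8h, 16h, 24h, 32h and 40h.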
The nature of assay [4]: qHTS RealTime-Glo MT Cell Viability Assay in HepG2 cells - 40 hour (AID 1224870). Further: on the % scale 0 is the no-effect control and ±100 the full control effect; nearly all actives have a fitted effect of over 50% in size. The essentials:
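HepG2 cells (600/well) mixed with RealTime-Glo MT reagent, settled 5 h at 37 C/5% CO2 before compound addition. Nonlytic NanoLuc luminescence from viable-cell prosubstrate reduction read repeatedly during 40 h treatment at 37 C.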

Assay [5] can be described thus: qHTS RealTime-Glo MT Cell Viability Assay in HEK293 cells - 40 hour (AID 1224874). Further: nearly all actives have a fitted effect of over 50% in size. Further: potency means the concentration at half of the fitted maximal effect. On max response: on the % scale 0 is the no-effect control and ±100 the full control effect. To be noted: RealTime-Glo luminescence; max response: hits give low values. An outline of the steps:
(§2)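 Real-time viability in HEK293: signal arises when living cells convert a prosubstrate for NanoLuc in the medium, so luminescence tracks viable cell number. Compound (23 nL, DMSO) added 5 h post-seeding; kinetic reads at 0–40 h, 37 C.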

A short description of assay [6]: A CellTox Green Cytotoxicity Assay to monitor cytotoxicity in HepG2 cells - 16 hour (AID 1224876). Further: nearly all actives have a fitted effect of over 45% in size. Further: potency means the concentration at half of the fitted maximal effect. The essentials: (§3)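 Cells and non-lytic dye reagent are dispensed together (600 HepG2 cells/well) and incubated 5 h before DMSO compound transfer. Kinetic fluorescence is then recorded in the same wells during 40 h at 37 C.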
A short description of assay [7]: qHTS RealTime-Glo MT Cell Viability Assay in HepG2 cells - 32 hour (AID 1224877). Further: on the % scale 0 is the no-effect control and ±100 the full control effect; nearly all actives have a fitted effect of over 55% in size. An outline of the steps:
(§4)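 Viability was tracked continuously by NanoLuc luminescence from prosubstrate reduced by living HepG2 cells, at successive time points over 40 h of compound exposure. Cells with reagent were preincubated 5 h at 37 °C before compound addition.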

The nature of assay [8]: qHTS RealTime-Glo MT Cell Viability Assay in HEK293 cells - 0 hour (AID 1224880). Further: top concentration of the series differs between compounds; on the % scale 0 is the no-effect control and ±100 the full control effect; nearly all actives have a fitted effect of over 45% in size. An outline of the steps: as §2
The nature of assay [9]: A CellTox Green Cytotoxicity Assay to monitor cytotoxicity in HEK293 cells - 16 hour (AID 1224888). Further: on the % scale 0 is the no-effect control and ±100 the full control effect; nearly all actives have a fitted effect of over 35% in size. An outline of the steps: as §1
Assay [10] is described as follows: qHTS RealTime-Glo MT Cell Viability Assay in HepG2 cells - 0 hour (AID 1224889). Further: nearly all actives have a fitted effect of over 50% in size. Further: potency means the concentration at half of the fitted maximal effect. An outline of the steps: as §4
Assay [11] in a line: A CellTox Green Cytotoxicity Assay to monitor cytotoxicity in HepG2 cells - 8 hour (AID 1224890). Further: nearly all actives have a fitted effect of over 45% in size. Further: potency means the concentration at half of the fitted maximal effect. An outline of the steps:
as §3

Assay [12] is described as follows: qHTS assay to identify small molecule antagonists of the estrogen receptor alpha (ER-alpha) signaling pathway using the BG1 cell line in the presence of 0.1 nM 17-beta-estradiol - cell viability counter screen (AID 1259241). Further: on the % scale 0 is the no-effect control and ±100 the full control effect; nearly all actives have a fitted effect of over 40% in size. An outline of the steps: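 The cell line endogenously expresses full-length ER-alpha and carries four EREs driving luciferase. Cells are cultured 5 days hormone-free, treated 22 hr with compounds and 0.1 nM estradiol, then viability is read by fluorescence.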

A short description of assay [13]: qHTS assay to identify small molecule antagonists of the androgen receptor (AR) signaling pathway using the MDA cell line in the presence of 0.5 nM R1881 - cell viability counter screen (AID 1259242). Further: on the % scale 0 is the no-effect control and ±100 the full control effect; nearly all actives have a fitted effect of over 45% in size. The essentials: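 Steps: plate MDA-kb2 cells, rest 5 hr at 37C without CO2; pin in compounds in DMSO; add R1881 to 0.5 nM final; incubate 16 hr; add CellTiter-Fluor, 30 min; read fluorescence.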

A short description of assay [14]: qHTS assay to identify small molecule HDAC inhibitors - cell viability counter screen (AID 1259365). The essentials:
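Viability readout: CellTiter-Glo luminescence. Wild-type HCT-116 cells, 2hr compound treatment following overnight attachment at 37 C.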

A short description of assay [15]: qHTS assay to identify small molecule antagonists of the sonic hedgehog signaling (Shh) pathway (AID 1259369; calls by dose curve; further: nearly all actives have a fitted effect of over 45% in size; further: potency means the concentration at half of the fitted maximal effect). The essentials:
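Cells are plated and held 4hr at 37 C, compounds (DMSO) are pinned in, conditioned medium is added to stimulate the pathway, and after 24hr luciferase reagent is added for 30min before luminescence is read.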

Assay [16] is described as follows: qHTS assay to identify small molecule agonists of the TGF-beta/Smad signaling pathway (AID 1346859; active means well fitted activation curve with a large enough effect in the signal ratio in the repeat runs, not every such curve was filed as active; the % refers to the signal ratio; further: series mostly up to about 77 µM; on the % scale 0 is the no-effect control and ±100 the full control effect). The essentials: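 Smad-responsive beta-lactamase reporter cells (HEK 293T) received compounds from DMSO stocks after overnight attachment, were incubated 5 hr, then treated 2 hr with FRET substrate before dual-emission fluorescence measurement (405 nm excitation).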

In assay [17] the target is Voltage-gated inwardly rectifying potassium channel KCNH2 (Homo sapiens) (UniProt Q12809). Briefly: Human Ether-a-go-go-Related Gene (hERG) channel small molecule antagonists: fluorescence cell-based qHTS assay (AID 1671200). Further: nearly all actives have a fitted effect of over 50% in size. Further: potency means the concentration at half of the fitted maximal effect. The essentials:
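Quantitative HTS in hERG-U2OS cells: thallium entry through the channel reports activity, read as continuous 480/540 nm fluorescence over 2 min after stimulus addition.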
(In general: hERG is a cardiac potassium channel; its block is linked to QT prolongation.)

Assay [18] in a line: qHTS assay to identify small molecule agonists or antagonists of the thyroid stimulating hormone receptor (TSHR) signaling pathway - wild type cell line counter screen (AID 1259384; calls by dose curve; further: on the % scale 0 is the no-effect control and ±100 the full control effect). An outline of the steps:
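Wild-type Hek293 cells, 800/well, 18 h at 37C, then compound with Ro20-1724 for 30 min RT. cAMP by HTRF (cAMP-d2/anti-cAMP cryptate), 1 h RT, fluorescence read. 15 concentrations, triplicates.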

Assay [19] deals with Cytochrome P450 2C19 (Homo sapiens) (UniProt P33261). Briefly: Cytochrome P450 Family 2 Subfamily C Member 19 (CYP2C19) small molecule antagonists: luciferase reporter qHTS assay (AID 1671197). Further: potency means the concentration at half of the fitted maximal effect; nearly all actives have a fitted effect of over 65% in size. An outline of the steps: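 Luminescent readout of CYP2C19 activity: luciferin product detected 20 min after adding detection reagent. Before that, compound and enzyme-substrate mix preincubated 10 min at room temperature; NADPH-regenerating system started a 1 h, 37C reaction. Ketoconazole as positive control.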
Chain of Cytochrome P450 2C19 (Homo sapiens) (P33261 whole entry, looked up): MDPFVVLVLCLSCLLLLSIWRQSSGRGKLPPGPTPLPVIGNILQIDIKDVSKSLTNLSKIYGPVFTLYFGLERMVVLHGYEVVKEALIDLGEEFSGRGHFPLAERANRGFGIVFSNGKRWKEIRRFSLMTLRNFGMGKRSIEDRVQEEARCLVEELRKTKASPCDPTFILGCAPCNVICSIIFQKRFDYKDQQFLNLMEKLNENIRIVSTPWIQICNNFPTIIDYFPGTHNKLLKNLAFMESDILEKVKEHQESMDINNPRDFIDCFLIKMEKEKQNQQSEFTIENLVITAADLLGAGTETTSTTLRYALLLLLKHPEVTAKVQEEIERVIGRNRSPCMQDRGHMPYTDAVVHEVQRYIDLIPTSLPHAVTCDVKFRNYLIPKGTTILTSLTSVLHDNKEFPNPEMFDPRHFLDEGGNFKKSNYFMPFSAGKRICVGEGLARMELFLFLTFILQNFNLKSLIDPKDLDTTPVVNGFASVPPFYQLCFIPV
(A reporter such as luciferase makes a cellular process visible.)

The target of assay [20] is Cytochrome P450 1A2 (Homo sapiens) (UniProt P05177). Briefly: Cytochrome P450 Family 1 Subfamily A Member 2 (CYP1A2) small molecule antagonists: luciferase reporter qHTS assay (AID 1671199). Further: nearly all actives have a fitted effect of over 50% in size. Further: potency means the concentration at half of the fitted maximal effect. An outline of the steps:
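Compounds were incubated with CYP1A2 and a luminogenic proluciferin substrate for 10 min at room temperature before the reaction was started with NADPH regeneration solution. After 1 h, detection reagent was added and light output, proportional to CYP activity, was recorded.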

Structures are written as SMILES. Unmarked numbers belong to inactive results. Results filed as inconclusive are left out. Activity calls are given as the source filed them. Unless noted, the call rests on the fitted dose curve; in most records, active means well fitted curve in the direction sought with a large enough effect in the repeat runs; inconclusive means weak or mixed curves; inactive means no such curve, though single readings can be large; an effect the other way counts as inactive or inconclusive.

Chain of Voltage-gated inwardly rectifying potassium channel KCNH2 (Homo sapiens) (Q12809 whole entry, looked up): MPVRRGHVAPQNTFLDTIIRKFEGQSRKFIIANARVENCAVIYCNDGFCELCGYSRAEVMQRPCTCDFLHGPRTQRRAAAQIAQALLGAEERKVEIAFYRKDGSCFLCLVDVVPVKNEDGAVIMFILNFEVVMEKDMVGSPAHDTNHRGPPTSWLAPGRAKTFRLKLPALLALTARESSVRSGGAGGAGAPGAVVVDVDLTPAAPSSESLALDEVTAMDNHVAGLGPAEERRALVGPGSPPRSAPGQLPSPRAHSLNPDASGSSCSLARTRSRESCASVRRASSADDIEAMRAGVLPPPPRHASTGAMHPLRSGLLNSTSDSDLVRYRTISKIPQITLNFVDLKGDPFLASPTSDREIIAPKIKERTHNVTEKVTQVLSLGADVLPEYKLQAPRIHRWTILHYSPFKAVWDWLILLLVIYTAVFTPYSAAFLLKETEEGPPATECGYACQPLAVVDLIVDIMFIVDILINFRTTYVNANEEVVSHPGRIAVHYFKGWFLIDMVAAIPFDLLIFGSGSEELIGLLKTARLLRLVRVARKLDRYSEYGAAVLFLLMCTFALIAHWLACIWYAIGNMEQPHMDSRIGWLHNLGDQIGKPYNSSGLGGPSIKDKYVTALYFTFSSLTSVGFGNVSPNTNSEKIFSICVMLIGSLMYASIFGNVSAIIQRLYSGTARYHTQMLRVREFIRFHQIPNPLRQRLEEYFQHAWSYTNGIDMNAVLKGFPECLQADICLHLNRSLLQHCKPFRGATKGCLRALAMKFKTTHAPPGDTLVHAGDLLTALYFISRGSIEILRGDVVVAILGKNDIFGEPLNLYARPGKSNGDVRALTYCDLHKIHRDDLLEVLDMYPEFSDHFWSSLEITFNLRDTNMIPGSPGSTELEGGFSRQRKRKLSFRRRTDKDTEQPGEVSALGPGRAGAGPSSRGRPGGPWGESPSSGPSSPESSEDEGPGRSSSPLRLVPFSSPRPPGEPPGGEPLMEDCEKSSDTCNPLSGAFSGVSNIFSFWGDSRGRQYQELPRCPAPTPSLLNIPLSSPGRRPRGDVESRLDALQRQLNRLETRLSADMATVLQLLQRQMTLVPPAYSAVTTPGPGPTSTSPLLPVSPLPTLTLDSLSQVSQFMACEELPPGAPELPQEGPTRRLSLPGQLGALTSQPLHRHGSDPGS
Chain of Cytochrome P450 1A2 (Homo sapiens) (P05177 whole entry, looked up): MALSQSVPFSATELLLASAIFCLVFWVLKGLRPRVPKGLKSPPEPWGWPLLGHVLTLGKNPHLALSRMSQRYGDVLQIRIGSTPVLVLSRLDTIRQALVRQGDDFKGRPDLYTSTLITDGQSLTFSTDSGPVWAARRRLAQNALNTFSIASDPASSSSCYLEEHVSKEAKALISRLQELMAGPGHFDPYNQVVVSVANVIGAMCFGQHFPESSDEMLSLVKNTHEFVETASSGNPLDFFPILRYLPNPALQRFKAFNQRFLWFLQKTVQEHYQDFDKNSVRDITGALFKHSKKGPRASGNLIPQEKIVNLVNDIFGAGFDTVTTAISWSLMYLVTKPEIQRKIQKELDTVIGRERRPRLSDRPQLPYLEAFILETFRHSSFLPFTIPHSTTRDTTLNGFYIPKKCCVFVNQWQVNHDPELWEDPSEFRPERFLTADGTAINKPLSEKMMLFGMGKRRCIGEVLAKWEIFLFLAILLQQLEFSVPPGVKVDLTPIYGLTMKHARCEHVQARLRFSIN
Chain of Nuclear receptor subfamily 1 group I member 3 (Homo sapiens) (Q14994 whole entry, looked up): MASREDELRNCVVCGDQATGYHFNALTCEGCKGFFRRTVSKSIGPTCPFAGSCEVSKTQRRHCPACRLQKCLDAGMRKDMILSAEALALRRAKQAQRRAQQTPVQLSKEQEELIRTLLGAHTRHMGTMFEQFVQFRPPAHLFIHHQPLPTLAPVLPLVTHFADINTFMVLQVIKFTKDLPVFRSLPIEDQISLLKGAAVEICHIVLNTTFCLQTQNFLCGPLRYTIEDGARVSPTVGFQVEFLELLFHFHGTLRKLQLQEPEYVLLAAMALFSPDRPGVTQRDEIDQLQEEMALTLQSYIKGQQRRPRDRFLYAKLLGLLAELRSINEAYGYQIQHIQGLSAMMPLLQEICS

Regarding `Nc1ccc(Cl)cc1[N+](=O)[O-]`, the Potency result in assay [1] and in assay [2] was “inactive” each time.

Take `Brc1cc(Br)cc(Br)c1`: the Potency entry in assay [1] and in assay [2] was “inactive” in each case.

Take `C[C@]12CC[C@@H](O)C[C@@H]1CC[C@@H]1[C@@H]2CC[C@]2(C)C(=O)CC[C@@H]12`: the Potency result in [3], in assay [4], in assay [6], in assay [7], in assay [9] and in assay [11] was “inactive” in each case. The Potency entry in assay [12], in assay [13] and in assay [17] was “inactive” each time. For the same compound, the values for the Potency in [5], in assay [10] and in [15] were 24.5 µM (active), 34.7 µM (active) and 19.3 µM (active), respectively. In addition, the outcome in assay [8], in [14] and in assay [16] was inactive.

With `ClC1=C(Cl)C(Cl)(Cl)C(Cl)=C1Cl`, in [1], the Potency entry was “inactive”.

Regarding `CC(c1ccccc1)(c1ccc(O)cc1)c1ccc(O)cc1`, the Potency entry in [3], in assay [4], in assay [7], in assay [10], in [12] and in [13] was “inactive” in each case. For the same compound, the Potency result in [20] and in assay [17] was “inactive” throughout. Besides, the Potency was 43.6 µM (active) in [5], 21.7 µM (active) in assay [15] and 8.94 µM (active) in assay [19]. Moreover, the compound was classed as inactive in assay [14], in assay [18] and in assay [16].

`COc1ccc(C(c2ccc(OC)cc2)C(Cl)(Cl)Cl)cc1`: the Potency result in assay [2], in assay [3], in assay [4], in [6], in assay [9] and in assay [10] was “inactive” each time. The Potency result in assay [11], in [12] and in assay [13] was “inactive” throughout. Further, the Potency in assay [5] is 52.6 µM (active); in assay [15], 21.6 µM (active); in [19], 0.354 µM (active); in assay [20], 25 µM (active). Besides, the compound was classed as inactive in assay [8], in assay [14], in [18] and in [16].

`CCc1cccc(CC)c1N`: the Potency entry in assay [1] was “inactive”.

`Brc1c2ccccc2c(Br)c2ccccc12`: in assay [1], the activation was 1.52% [at 6.98 µM].

On to `O=C(Nc1ccccc1-c1ccc(Cl)cc1)c1cccnc1Cl`, for which the Potency entry in [2], in assay [4], in assay [7], in assay [12], in assay [13] and in assay [17] was “inactive” throughout. For the same compound, the Potency in assay [3] was 46.3 µM (active); in assay [6], 41.2 µM (active); in [11] it was 41.2 µM (active); in assay [19], 3.56 µM (active); in assay [20], 8.42 µM (active). The compound was classed as inactive in assay [8], in [14], in assay [18] and in [16].

Regarding `ClC(Cl)=C(c1ccc(Cl)cc1)c1ccccc1Cl`, the Potency result in assay [2], in assay [3], in assay [4], in assay [6], in assay [7] and in [9] was “inactive” in each case. For the same compound, the Potency result in assay [10], in assay [11], in assay [12], in [13], in assay [15] and in assay [20] was “inactive” each time. The result in [8], in [14] and in assay [18] was inactive. The figures for the Potency in assay [19] and in [17] were 6.33 µM (active) and 21.9 µM (active), respectively.

Consider `Cc1nnc2n1-c1sc(CCc3ccc(CC(C)C)cc3)cc1C(c1ccccc1Cl)=NC2C` (stereo not given), for which the Potency entry in assay [2], in assay [3], in [6], in assay [9], in [10] and in [11] was “inactive” each time. In addition, the Potency entry in assay [12] and in [20] was “inactive” throughout. For the same compound, the Potency in assay [5] was 9.52 µM (active); in assay [15], 21.1 µM (active); in assay [17] it was 15.1 µM (active). Also, the compound was called inactive in assay [14] and in assay [18].

Take `COc1cc(OC)c(OC)cc1C=O`: the Potency entry in [2], in [3], in [4], in [6], in assay [7] and in assay [9] was “inactive” throughout. The Potency result in assay [10], in [13] and in [17] was “inactive” in each case. Further, the max response in assay [5] was -0.404%. The result in assay [8], in assay [14], in [18] and in [16] was inactive. The results for the Potency in [15], in assay [19] and in [20] were 13.3 µM (active), 38.7 µM (active) and 11 µM (active), respectively.

For the origin of these results see PubChem BioAssay (Tox21).
